The panel holds about 79,000 compounds, 15% with a hit somewhere; the sample as a whole holds those more often. Values without a mark were called inactive. Active and inactive are the calls of the source. Cut-off read from the data, not from the text of the source: active = growth inhibition above about 70%; inactive = the rest.
Assays:
[1] = NCI Yeast Anticancer Drug Screen. Data for the rad50 strain (AID 155);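 note: 0% = growth of vehicle-only cultures of the same strain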; conditions: S. cerevisiae rad50 strain growth inhibition; at 50.0 µM; hits give high values
Method in brief: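 Relative growth inhibition (compound vs vehicle) was measured in yeast with a defined repair-gene alteration.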

[2] = NCI Yeast Anticancer Drug Screen. Data for the mec2-1 strain (AID 157); conditions: S. cerevisiae mec2-1 strain, at 50.0 µM, hits give high values
Method in brief: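 mec2-1 yeast strain, carrying an alteration in DNA damage repair or cell cycle control, was exposed to compounds; growth inhibition was measured relative to vehicle-treated controls.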

[3] = NCI Yeast Anticancer Drug Screen. Data for the sgs1 mgt1 strain (AID 161);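 note: 0% = growth of cultures given vehicle only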; conditions: S. cerevisiae sgs1 mgt1 strain, at 50.0 µM, hits give high values
Method in brief: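 This yeast growth screen uses a strain with defined DNA-repair lesions; compound-treated growth is compared with vehicle-treated growth.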

[4] = NCI Yeast Anticancer Drug Screen. Data for the cln2 rad14 strain (AID 165);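 note: 0% = growth equal to vehicle treated cultures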; conditions: S. cerevisiae cln2 rad14 strain, at 50.0 µM, hits give high values
Method in brief: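 Yeast carrying cln2 and rad14 alterations (cell cycle control and DNA damage repair) were exposed to compounds. Growth inhibition was measured against vehicle-treated controls.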

[5] = NCI Yeast Anticancer Drug Screen. Data for the bub3 strain (AID 167); conditions: S. cerevisiae bub3 mutant strain, at 50.0 µM, hits give high values
Method in brief: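 Screening used yeast with an engineered genetic alteration affecting cell cycle control. Compound-exposed cultures were compared with vehicle cultures, and reduced growth was taken as inhibition.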

[6] = NCI Yeast Anticancer Drug Screen. Data for the mlh1 rad18 strain (AID 175); conditions: S. cerevisiae mlh1 rad18 strain growth inhibition; at 50.0 µM; hits give high values
Method in brief: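 Growth inhibition of the yeast strain was measured after compound exposure and expressed relative to vehicle-treated controls. The strain carries defined defects in DNA damage repair.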

| Compound | growth inhibition [1] | growth inhibition [2] | growth inhibition [3] | growth inhibition [4] | growth inhibition [5] | growth inhibition [6] |
| --- | --- | --- | --- | --- | --- | --- |
| NNc1ncnc2c(C3OC(CO)C(O)C3O)[nH]nc12 (stereo not given) | 7% | 6.35% | 8.2% | -70.3% | 7.15% | 8.95% |
| O=[N+]([O-])c1ccc(-c2cc[cH-]c2)cc1.[Fe+2].c1cc[cH-]c1 | -4.4% | 14.2% | 13.8% | 3.4% | 17.8% | -0.75% |
| CCCC(C)C1(CCC)C(=O)N=C(N)N=C1N (stereo not given) | 3.8% | 7.75% | -3.9% | 12.4% | -2.8% | -10.5% |
| Clc1ccc(-c2ncc(-c3ccccc3)o2)c(Cl)c1 | 9.35% | -3.4% | 5.65% | -39.9% | 9.2% | 23.2% |
| CC(=O)OCc1cc(OC(C)=O)cnc1COC(C)=O | -9.25% | -24.6% | -17.4% | -19.2% | -7.85% | -36.2% |
| CCc1nnc(CC)n1NCCCC(=O)O | 26.3% | 24.2% | 20.8% | 18.2% | 24.9% | 15.7% |
| Cc1n[nH]c2ccccc2c1=O | -4.85% | -17.9% | -21.6% | -18.1% | -23.6% | -9.95% |
| COc1ccc2c(c1OC)C1NCCc3cc4c(cc3C1(OC)C2=O)OCO4 (stereo not given) | 21.9% | 2.35% | 0.85% | 0.5% | 2% | 8.55% |
| Cc1ccc(S(=O)(=O)N2CC(O)C=Cc3ccccc32)cc1 (stereo not given) | 5.4% | -3.1% | -4.45% | 17.5% | 5.15% | 9.85% |
| Cc1ccc(S(=O)(=O)OCCNc2ccc([N+](=O)[O-])cc2[N+](=O)[O-])cc1 | 2% | 6.8% | 6.45% | 11.8% | 2.9% | 7.85% |
| CCCCCCCCCCCCCCCC(C)O (stereo not given) | -45.8% | -35.8% | -20.1% | -35.6% | -43.5% | -34.8% |
| N#C/C(=C\c1ccccc1)c1cccc(Cl)c1 | -32.2% | -5.8% | -13.3% | -97.1% | 13.8% | -12.7% |
| CC1CN=C(c2ccccn2)C(c2ccccn2)=N1 (stereo not given) | 4.85% | 6.6% | 14.5% | -1.1% | 17.4% | 10.2% |
| COC(=O)/C(=N\NC(C)(C)C)C(C(=O)C(=O)Nc1cc(C)ccc1C)c1nc2ccccc2[nH]c1=O (stereo not given) | -18.8% | -6.9% | -1.5% | 18.8% | -7.95% | -17.8% |
| O=C1CC(=O)N2C=CC=CC2N1 (stereo not given) | -14.8% | -21.6% | -23.1% | -4.7% | -16.7% | -13.5% |
| COc1c(F)c(F)c(/C(O)=C\c2nc3ccccc3[nH]c2=O)c(F)c1F | -19.6% | -22.9% | -17.4% | 13.6% | -2.05% | -11.3% |
| CCC1(c2ccccc2)Nc2ccccc2C1=Nc1ccccc1 (stereo not given) | 20.1% | 15.5% | 20.2% | 9.5% | 11.7% | 27.4% |
| OC(Cc1cccc(=S)[nH]1)(c1ccccc1)c1ccccc1 | -7.35% | -7.25% | -9.25% | -37.9% | -1.8% | -26.3% |
| COc1ccc(/C=C/C(=O)c2cc(C(=O)O)c(OC)cc2OC)cc1OC | 4% | -6.45% | 22.4% | 14.2% | 17.9% | -20.8% |
| Cc1cccc(O)c1O | 25.2% | 0.15% | 23.1% | -0.2% | 16.8% | 20.4% |

| Compound | growth inhibition [1] | growth inhibition [2] | growth inhibition [3] | growth inhibition [4] | growth inhibition [5] | growth inhibition [6] |
| --- | --- | --- | --- | --- | --- | --- |
| O=C(NCCCN1CC2CCCC2C1)C(c1ccccc1)c1ccccc1 (stereo not given) | -22.9% | -2.55% | -41.8% | -5.3% | -10.7% | -24.3% |
| O=C(O)c1ccc(NC(NC(=O)C(C(F)(F)F)C(F)(F)F)(C(F)(F)F)C(F)(F)F)cc1 | 20.2% | 14.4% | 8.9% | 1.2% | 11.2% | 14.4% |
| Cc1nc2cnc(N)nc2nc1C | -6.85% | -16.9% | -3.65% | -40.4% | 0.8% | 0.75% |
| Cc1ccc2c(c1)P(=O)(O)c1cc(C)ccc1O2 | -45.4% | -13.2% | 23.6% | 3.2% | -9.6% | -8.55% |
| O=S(=O)(CCN1CCCCC1)c1ccc(F)cc1 | 21.4% | -12.5% | 3.05% | -10.8% | 2.4% | 9.95% |
| O=C(/C=C/c1ccccc1)NCCC1(O)C(=O)Nc2ccccc21 (stereo not given) | -8% | -17.2% | 3.05% | 8.35% | -10.5% | -15.5% |
| ClCCOC(CCl)OCCCl | 24.1% | 6.9% | 22.1% | 20.4% | 6.5% | 14.5% |
| CCOC(=O)C(C(=O)/C=C\c1ccccc1)(C(c1ccccc1)c1ccccc1)C(c1ccccc1)c1ccccc1 | -9.7% | 14.7% | 5% | -38.5% | 2.9% | 2.1% |
| O=C(OCc1ccccc1CN1CCCCC1)c1ccc([N+](=O)[O-])cc1Cl | -7.4% | -6.45% | 0.85% | -34.9% | -2.6% | -29.7% |
| Cc1cccc(C2CCCCC2OS(C)(=O)=O)c1 (stereo not given) | -2.95% | -6.4% | -16.9% | -10.1% | 11.8% | -13.6% |
| COC(=O)C1(C)CCCC2(C)C3CCC(C(C)C)CC3CCC12 (stereo not given) | 24.9% | -12.8% | 20.1% | -12.6% | -5.9% | 8.65% |
| CC1COC(C)(C)O1 (stereo not given) | 19.3% | -31.6% | 16.4% | 0.65% | 8% | 11.2% |
| N#CCCN(CCC#N)Cc1ccc2c(O)c(CN(CCC#N)CCC#N)ccc2c1O | 23.8% | 7.35% | 3.35% | -1.65% | -0.15% | 3.65% |
| COc1cc(C2=N/C(=C\c3cccc([N+](=O)[O-])c3)C(=O)O2)cc(OC)c1OC | -0.45% | -7.25% | 11.6% | -8.05% | -0.2% | -22.5% |
| Cc1ccc(S(=O)(=O)N/N=C/c2cc(I)cc(I)c2O)cc1 | 99.5% (active) | 99.3% (active) | 99.2% (active) | 99.4% (active) | 98.3% (active) | 99.1% (active) |
| Oc1ccc(Cl)cc1CC(=S)N1CCOCC1 | 11.1% | 1.3% | 0.45% | -10.4% | 3.4% | -3.9% |
| O=[N+]([O-])c1ccc(C[Se]c2ncnc3c2ncn3C2OC(CO)C(O)C2O)cc1 (stereo not given) | -15.1% | -7% | 13.6% | -32.2% | 0.6% | -8.35% |
| CCCCCSc1ncnc2c1ncn2CO | 0.9% | 18.1% | 7.45% | 9.75% | 42.7% | 3.6% |
| CC1CCC2C(C(=O)O[C@H]3C4C=CO[C@@H](OC5OC(CO)C(O)C(O)C5O)C4[C@@]4(CO)O[C@@H]34)=CO[C@@H](OC3OC(CO)C(O)C(O)C3O)C12 (stereo not given in full) | -12.3% | -32.5% | -18.6% | 4.2% | -12.8% | -11.4% |
| CC1=CC(=O)C2C(C)(C)CCCC2(C)C1(O)CCc1ccoc1 (stereo not given) | 96.2% (active) | 88% (active) | 93.4% (active) | 92.2% (active) | 89.7% (active) | 96.8% (active) |
